# ERG Ets-DNA blk: qHTS for Small Molecule Inhibitors of the ERG Ets/DNA interaction; Transcriptional regulator ERG (Homo sapiens), P11308; fluorescence polarization, His-ERG Ets domain / labelled DNA; Potency, µM (top dose mostly 76.9 µM), without a hit: at the top dose FP activity, negative = inhibition, most hits filed as inhibitors; 370,000 tested, 0.028% active; active = well fitted inhibition curve with a large enough effect in the polarisation, with a control signal flat; inconclusive = small, poorly fitted or top-dose-only effect, or effect the other way, or a change in a side signal; inactive = no such curve, though single readings can be large or run the other way; the % refers to the polarisation;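 also: polarization taken with two DNA probes labelled with fluorescein and Texas red; potency is read from the fitted curve at half-maximal effect; % of control where 0% means no effect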
# Target sequence (P11308 whole entry, looked up, the tested form may be a part): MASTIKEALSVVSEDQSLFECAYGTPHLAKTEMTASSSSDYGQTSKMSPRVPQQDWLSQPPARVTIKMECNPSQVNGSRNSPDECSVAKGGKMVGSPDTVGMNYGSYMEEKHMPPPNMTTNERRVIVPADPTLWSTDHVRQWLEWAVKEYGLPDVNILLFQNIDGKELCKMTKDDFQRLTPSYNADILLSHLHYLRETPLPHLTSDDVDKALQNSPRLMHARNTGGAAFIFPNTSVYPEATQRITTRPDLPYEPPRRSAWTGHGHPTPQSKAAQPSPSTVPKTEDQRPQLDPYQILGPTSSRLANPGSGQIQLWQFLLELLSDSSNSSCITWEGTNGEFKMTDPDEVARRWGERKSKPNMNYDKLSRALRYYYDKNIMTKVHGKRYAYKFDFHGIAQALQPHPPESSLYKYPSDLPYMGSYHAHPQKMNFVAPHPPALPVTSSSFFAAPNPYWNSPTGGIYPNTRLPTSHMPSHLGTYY
#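 His-tagged ERG Ets domain (1 uM in the protein solution; 300mM KCl, 50mM Tris-HCl, 1mM EDTA, 1mM DTT, pH 7.5) received compound, then a probe mix of 5 nM fluorescein-DNA and 100nM Texas-615-DNA. Fluorescence polarization was read for both dyes.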
# D1 antagonist: Antagonist of Human D 1 Dopamine Receptor: qHTS. D(1A) dopamine receptor (Homo sapiens), P21728. HEK293 TREx D1 cells, calcium flux, dopamine EC80; active compounds read low. activity change, negative = inhibition, % at 10 µM. 360,000 tested, 3.2% active. AID 504652, 2011; in the data active = activity change below about -30%; also: % is scaled to controls: 0 for no effect and ±100 for the full control effect
#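 Allosteric or orthosteric antagonism assessed as attenuation of the calcium response to EC80 dopamine, added 180 s after compound, in induced HEK293 Trex D1 cells loaded with no-wash calcium dye.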
# D1 potentiator: Potentiators of Human D1 Dopamine Receptor: qHTS; HEK293 TREx D1 cells, calcium flux, dopamine EC20 potentiation; AID 504651, 2011; potentiation, % at 10 µM; 360,000 tested, 0.036% active; D(1A) dopamine receptor (Homo sapiens), P21728; in the data active = potentiation above about 30%; also: 0% is about no effect
# D3 antag: qHTS of D3 Dopamine Receptor Antagonist: qHTS | 360,000 tested, 2.5% active | max response, negative = inhibition, % | D(3) dopamine receptor (Homo sapiens), P35462 | D3R cells, DiscoveRx beta-arrestin luminescence, antagonist mode; active compounds read low; in the data active = max response below about -50%; inconclusive = no clear call, values can overlap the other calls; also: % is scaled to controls: 0 for no effect and ±100 for the full control effect
#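 Cells plated overnight at 1500 cells/well, then exposed to library compounds with dopamine controls for 90 minutes at 37 degrees C. DiscoveRx reagent added for 30–60 minutes at room temperature; luminescence read, quantitative HTS format.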
# D1 agonist: Allosteric Agonists of the Human D1 Dopamine Receptor: qHTS; D(1A) dopamine receptor (Homo sapiens), P21728; HEK293 T-REx D1 cells, calcium flux, agonist mode; 360,000 tested, 1% active; AID 504660, 2011; activation, % at 2 µM; in the data active = activation above about 30%; also: 0% is about no effect
#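 Agonism was scored from calcium flux recorded over 180 s (1 read/s) after pintool compound addition, following a 10-cycle baseline. Cells were inducible force-coupled HEK293 TREx D1, plated overnight at 30 C and loaded with no-wash calcium dye.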
# DRD3 agonist: qHTS of D3 Dopamine Receptor Agonist: qHTS; D(3) dopamine receptor (Homo sapiens), P35462; D3R DiscoveRx beta-arrestin cells, luminescence, 90 min; max activation, %; 410,000 tested, 0.58% active; in the data active = max activation above about 30%; also: 0% is about no effect
#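 Agonist-mode cell screen: cells plated at 1500/well and incubated overnight at 37 °C, then exposed to library compounds for 90 min at 37 °C. Detection reagent was added for 30–60 min at room temperature, and luminescence was read.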
# Active calls of the source: *; ? = inconclusive; / = not tested or not shown; ! = not active in a repeat. A selection: hits, their analogues and other compounds. The true share with any hit is near 6.1%.
SMILES,ERG Ets-DNA blk,D1 antagonist,D1 potentiator,D3 antag,D1 agonist,DRD3 agonist
CCOC(=O)C1=C(c2ccccc2)c2ccc(OC)cc2N(S(=O)(=O)C(F)(F)F)C1C(=O)OCC (stereo not given),-6%,/,/,54,/,39*
CCc1ccc2[nH]c(O)c(N=NC3=NC(=O)CS3)c2c1,-1%,11,-3,-6,0,-5
O=S(=O)(Nc1ccccc1F)c1ccc2nsnc2c1,/,7,-4,-14,3,0
O=C1/C(=C/c2ccc(O)c(O)c2)Oc2cc(O)ccc21,97%,12,-6,16,46*,10
CS(=O)(=O)c1ccccc1-c1nnc(NC(=O)CCS(=O)(=O)c2ccc(Cl)cc2)o1,-2%,-3,0,7,9,1
CC(C)C(O)(C#CCN1CCCCC1)c1ccccc1 (stereo not given),/,-25,0,-71*,0,-29
Cc1ccc(C(=O)N2CCN(Cc3ccc4c(c3)OCO4)CC2)cc1C,3%,-20,-7,-62*,-2,-25
COc1ccc(-n2nc(C(=O)NCC(=O)NC3CCCC(C)C3C)c3ccccc3c2=O)cc1 (stereo not given),12%,24,15,1,0,1
COc1ccc(C2CC3CC(c4ccccc4)N2O3)cc1 (stereo not given),/,-2,-1,-13,3,-5
CCc1ccc(C(=O)COC(=O)c2n[nH]c3ccccc23)cc1,1%,-1,1,15,6,10
N#Cc1c(C(F)(F)F)cc(-c2ccco2)nc1SCc1ccncc1,8%,-10,-3,-2,37*,-1
CCOC(=O)c1c(C)oc2ncnc(N3CCN(c4ccccc4)CC3)c12,-1%,-45*,1,/,-1,2
CC(C)(C)c1ccc(OCC(=O)N2CCCCCC2)c(Br)c1,2%,-35*,-13,1,10,2
CC1=C(C(=O)Nc2ccc(Cl)cc2)C(c2cccs2)n2nnnc2N1 (stereo not given),12%,16,-12,16,0,0
CCN(CC)CCNC(=O)C1CCC(=O)N(c2ccc(OC)cc2)C1c1ccc(F)cc1 (stereo not given),-9%,-19,-9,-67*,2,-10
COc1ccc2[nH]c3c(c2c1)CCN1C(=O)C(CC(=O)NCC24CC5CC(CC(C5)C2)C4)C[C@H](C(=O)N(C(C)C)C(C)C)[C@@]31C (stereo not given in full),-3%,/,/,-4,/,37*
Cc1ccc(N2CCN(CC(O)COC3CCCCC3)CC2)cc1 (stereo not given),-2%,-9,-3,-90*,3,-13
Cc1cnc(=O)[nH]c1SCc1ccc(C(F)(F)F)cc1,-15%,-6,-2,-5,1,31*
O=C(c1ccco1)N1CCN(C(=O)c2cnn(-c3cccc(F)c3)c2C2CCNCC2)CC1,0%,-6,-8,1,1,84*!
O=C(O)c1ccc(N2CCN(Cc3ccc4c(c3)OCO4)CC2)c([N+](=O)[O-])c1,-6%,9,-5,-10,3,-19
CC(C)(C)C(=O)NN=C1CCC(c2ccccc2)CC1 (stereo not given),-2%,-33*,-2,38,6,4
Cc1n[nH]c(C)c1S(=O)(=O)N1CCCC(C(=O)Nc2nccs2)C1 (stereo not given),1%,10,6,14,2,-1
Cc1noc(N)c1C(=O)Nc1ccc(F)cc1,-11%,-15,-13,-7,0,3
CN(Cc1ccccc1)CC(O)COc1ccc(CNCc2cccnc2)cc1 (stereo not given),-4%,27,-5,?,7,-5
CC(C)(C)NC(=O)c1oc2ccccc2c1NC(=O)c1ccccc1F,-4%,21,2,/,1,-6
CCOC(=O)C1=C(Cc2ccc(C)cc2)C(=O)c2ccccc2C1=O,/,6,-3,/,11,/
